Source: PubChem BioAssay (National Center for Advancing Translational Sciences (NCATS))
Only some compounds are listed: those with a hit (about 2.4% of all), similar ones and a draw of the others.
D2 PAM-1: positive allosteric modulators of human D2 dopamine receptor | HEK293 T-REx D2, calcium flux, EC20 dopamine potentiation | actives 0.34% (n = 340,000) | potentiation, % at 10 µM | P14416 | AID 485347;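 active means potentiation over 3 SD above the plate norm, cut at about 30% in these data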; further: 0% is about no effect
Target sequence (P14416 whole entry, looked up): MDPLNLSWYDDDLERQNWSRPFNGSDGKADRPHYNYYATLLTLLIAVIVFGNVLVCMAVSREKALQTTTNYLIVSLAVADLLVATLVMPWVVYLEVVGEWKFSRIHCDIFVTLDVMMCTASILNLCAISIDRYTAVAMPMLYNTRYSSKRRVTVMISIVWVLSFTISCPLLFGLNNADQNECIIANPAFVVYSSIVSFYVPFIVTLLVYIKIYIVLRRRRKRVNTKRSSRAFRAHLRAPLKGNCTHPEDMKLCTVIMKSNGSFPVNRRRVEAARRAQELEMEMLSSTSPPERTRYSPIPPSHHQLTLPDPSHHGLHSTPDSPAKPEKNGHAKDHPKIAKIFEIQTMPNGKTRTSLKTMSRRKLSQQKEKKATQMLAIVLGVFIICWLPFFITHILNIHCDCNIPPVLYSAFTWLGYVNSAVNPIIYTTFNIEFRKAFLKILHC
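Primary screen. Calcium kinetics in induced HEK293 T-REx D2 cells: compound pre-addition 180 s, EC20 dopamine, 180 s more.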
D2 ag-1: activates the human D2 dopamine receptor | DiscoveRx PathHunter D2 beta-arrestin, luminescence, 90 min; 100% = 57 uM dopamine signal | activation, % (concentration not given with the values) | actives 0.084% (n = 360,000) | AID 624465; in the data active means activation above about 40%; inconclusive means between about 15% and that limit
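DiscoveRx PathHunter D2 beta-arrestin cells (2,100/well) attached overnight, then compound-stimulated 90 min at 37 C in HBSS/10 mM HEPES/0.1% Tween-20 buffer; beta-galactosidase complementation read by luminescence after 1 h at ambient temperature. Dopamine 57 uM final (EC100) as control.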
D2 ag-2: D2 dopamine receptor (human) agonism; P14416; HEK293 T-REx D2 cells, calcium flux agonist mode; activation, % at 2 µM; actives 0.53% (n = 340,000); AID 485358;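 active means activation over 3 SD above normal in the single-dose calcium agonist read, cut at about 30% in these data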; further: 0% is about no effect
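Tetracycline-induced HEK293 T-REx cells with force-coupled D2 receptor, plated overnight at 30 C, loaded with no-wash calcium dye. After a 10 s baseline, compound was pin-added and calcium flux read kinetically for 180 s; calcium rises flagged agonists.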
D2 antag: antagonizes the human D2 dopamine receptor; P14416; HEK293 TREx D2 cells, calcium flux, dopamine EC80; inhibition, % at 10 µM; actives 2% (n = 340,000); in the data active means inhibition above about 30%; inactive means below that, where a call was filed; further: 0% is about no effect
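Inhibition of EC80 dopamine-driven calcium flux, recorded kinetically, defines activity here; cells are a tetracycline-induced HEK293 T-REx line expressing force-coupled D2.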
D2 PAM-2: human D2 receptor positive allosteric modulation; AID 624464; actives 0.23% (n = 360,000); potentiation, % (test concentration not listed); P14416; DiscoveRx D2 beta-arrestin cells, luminescence, 90 min; 100% = 57 uM dopamine signal; in the data active means potentiation above about 50%; inconclusive means mostly about 30% to 49%
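PathHunter beta-arrestin assay in DiscoveRx D2 cells. Compounds were added with an EC20 of dopamine (50 nM final) for 90 min at 37 deg C. Luminescence was read 1 h after detection reagent, with 57 uM dopamine as the EC100 control.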
Starred values were filed as active, the others as inactive; ? = inconclusive; nt = no result given.

SMILES	D2 PAM-1	D2 ag-1	D2 ag-2	D2 antag	D2 PAM-2
O=C(CN1CCN(c2ccccc2F)CC1)c1c[nH]c2ccccc12	-17	0	0	20	-40
O=C(Nc1ccc2c(c1)OCO2)c1cnn2cccnc12	28	-1	0	69*	-5
CCOC(=O)c1c(C)[nH]c(C)c1C(=O)COC(=O)c1cccs1	nt	3	nt	nt	10
COc1ccc(C(=O)N/C(=C\c2cn(S(=O)(=O)N(C)C)c3ccccc23)C(=O)N2CCN(C)CC2)cc1	-16	2	0	-5	-31
COc1ccc(C(CNC(=O)CCNS(=O)(=O)c2ccc(Br)cc2)N2CCCC2)cc1 (configuration not stated)	16	-6	0	-21	-37
COc1ccc(/C=N/NC(=O)c2nnn(-c3nonc3N)c2-c2cccs2)cc1OC	4	5	0	2	5
CCOC(=O)c1sc(N/N=C/c2cc(Br)c(O)c(OC)c2)nc1C	13	41*	-1	-12	51*
Brc1cc2c(cc1C1Nc3ccccc3C3C=CCC31)OCO2 (configuration not stated)	-2	0	0	6	-4
CCCc1cc(=O)[nH]c(SCC(=O)N2CCN(c3ccccc3)CC2)n1	-4	0	0	38*	-20
CN(C)CCCCOc1ccccc1-c1ccccc1	-28	-1	4	71*	-21
COc1ccc(CC(=O)NNC(=O)c2cc(C)oc2C)cc1OC	-4	-6	1	32*	-33
CN(CCCNC(=O)C1CCC(=O)N1Cc1ccccc1Cl)c1ccccc1 (configuration not stated)	-5	0	0	10	-5
O=[N+]([O-])c1cccc(OCCN2CCC(Cc3ccccc3)CC2)c1	-20	0	0	67*	-26
COc1ccc(-n2c(SCC(=O)N3CCOCC3)nc(O)c(Cc3ccccc3)c2=O)cc1	-3	-3	1	43*	-10
C=CCNc1nc(NCCN2CCOCC2)nc(N2CCOCC2)n1	14	0	0	0	-16
CCN(CC)C(=O)C1=C(C)NC(=S)NC1c1cccs1 (configuration not stated)	-7	-8	0	31*	-6
CCOc1ccccc1OCCCC(=O)Nc1cccc(-n2cnnn2)c1C	-10	3	0	-15	-2
Oc1cc(-c2ccccc2)c2ccccc2c1	-5	45*	1	-6	30
COc1ccccc1-n1c(SCC(=O)Nc2nnc(C)s2)nc2c(c1=O)SCC2	31*	1	1	6	0
COc1ccc([N+](=O)[O-])cc1/C=N/NC(=O)/C(=C\c1cccs1)NC(=O)c1ccccc1	-26	-3	0	43*	-12
O=C(c1ccc(N2C(=O)C3CC=C(Cl)CC3C2=O)cc1)N1CCCCC1 (configuration not stated)	-4	-2	0	38*	5
O=C(COC(=O)C1C2CC3OC(=O)C1C3C2)Nc1ccccc1 (configuration not stated)	7	2	-2	69*	-1
Cc1ccc(Cl)cc1N1CCN(C(=O)CSc2nnc3n2C(C)(C)Cc2ccccc2-3)CC1	31*	2	0	-12	6
COC(=O)CN(c1ccc(F)cc1)S(=O)(=O)c1ccccc1	nt	-1	4	47*	-4
CCc1ccc(-n2cnc3cc(C(=O)NCc4ccc(C)cc4)ccc32)cc1	5	nt	1	nt	nt
SMILES	D2 PAM-1	D2 ag-1	D2 ag-2	D2 antag	D2 PAM-2
CSc1nsc(SCC(=O)Nc2ccc(OC(C)=O)cc2)n1	-3	-2	-1	-2	0
CC1(c2ccccc2Cl)NC(=O)N(CC(=O)Nc2ccc(N3CCCCC3)cc2)C1=O (configuration not stated)	-8	-3	1	35*	1
COc1ccc(S(=O)(=O)N(CC(=O)NC2CCCCC2)c2ccc(F)cc2)cc1	3	0	0	17	-7
Cc1nc2c(-c3ccccc3)cnn2c(N2CCOCC2)c1C	-9	-3	0	31*	-2
CCCCn1c(NCCC)nc2c1c(=O)[nH]c(=O)n2C	40*	0	-1	2	2
CC1C(=O)N(Cc2ccc([N+](=O)[O-])cc2)c2ccccc2N1C(=O)c1c(F)cccc1F (configuration not stated)	-4	4	-1	-6	8
COc1ccc([N+](=O)[O-])cc1C(=O)C(=O)c1ccccc1	18	-6	-1	-4	-5
